Sampled rows, rich in hits. Any-hit rate of the full collection: about 9%.
Luc counter: Kinase-Glo luciferase inhibition (counter-screen) | Potency, µM (top dose mostly 38.3 µM), for inactives: top-dose activity change, negative = inhibition, most hits filed as inhibitors | 200,000 tested, 0.28% active | AID 1379 | Kinase-Glo luciferase, ATP luminescence, 8 min; also: nearly all actives have a fitted effect of over 60% in size
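Compounds were added to a substrate mix at pH 7.2 (50 mM imidazole, 10 uM ATP, within the enzyme's linear range), followed by Kinase-Glo detection reagent; luminescence was measured after 8 minutes at ambient temperature.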
IMPase Li inh: IMPase inhibition in cells with lithium potentiation; 210,000 tested, 0.35% active; AID 1457; Potency, µM (titrated, usually from 59.4 µM), for inactives: at the highest dose activity, negative = IMPase inhibition, hits mostly inhibitors; CHO-M1 cells, IP1 TR-FRET (IP-One), carbachol + lithium;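 also: IP1 builds up when IMPase is blocked and the TR-FRET signal falls; plate controls were basal vehicle for no effect and high inhibitor control for full effect; nearly all actives have a fitted effect of over 50% in size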
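Readout is a homogeneous TR-FRET IP1 immunoassay (Ex 320, Em 665 and 620), where raised cytosolic IP1 lowers signal. Cells were CHO-M1 treated 30 min at 37C with test compounds plus a little lithium; AC50 values came from Hill-equation fitting.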
Lamin A splicing: LMNA splicing modulation. 200,000 tested, 0.01% active. HeLa LMNA splicing GFP/RFP minigene ratio, 48 h. AID 1487. Potency, µM (doses to about 46.1 µM), for the others: at the top dose ratio change, negative = inhibition, actives largely listed as inhibitors; active = well fitted inhibition curve with a large enough effect in the signal ratio, with a control signal flat, not every such curve was filed as active; inconclusive = small, poorly fitted or top-dose-only effect, or effect the other way, or a change in a side signal; the % refers to the signal ratio
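S3 HeLa cells stably expressing lamin A-EGFP splicing minigene plus DsRed2, 600 cells/well, 48 h compound exposure at 37C. Laser-scanning cytometry; analysed as GFP (500-530 nm)/RFP (575-640 nm) total intensity ratio; 0.5% DMSO vehicle.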
HPGD inh: blocks human HPGD enzyme activity; P15428; purified HPGD, NADH fluorescence kinetic, PGE2 substrate; Potency, µM, without a hit: top-dose activity change, negative = inhibition, actives largely listed as inhibitors; 150,000 tested, 4.3% active; AID 894; active = well fitted inhibition curve with a large enough effect, not every such curve was filed as active; inconclusive = small, poorly fitted or top-dose-only effect, or another doubt; inactive = no such curve, though single readings can be large or run the other way
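NADH formation kinetics: reaction with 30 uM PGE2 and 1 mM NAD+ (final), 20 nM enzyme, Tris-HCl pH 8 with Tween 20, after 15 min compound preincubation at room temperature. Fluorescence change, last versus first of five reads.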
ALDH1A1 inh: blocks purified human ALDH1A1 activity; P00352; Purified ALDH1A1, NADH fluorescence, propionaldehyde substrate; Potency, µM (titrated, usually from 75.3 µM), inactives show at the highest dose activity, negative = inhibition, hits mostly inhibitors; 220,000 tested, 7.3% active; AID 1030; active = well fitted inhibition curve with a large enough effect, not every such curve was filed as active; inconclusive = small, poorly fitted or top-dose-only effect, or another doubt; inactive = no such curve, though single readings can be large or run the other way;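 also: plate controls were no enzyme wells and a reference inhibitor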
Target sequence (P00352 whole entry, looked up): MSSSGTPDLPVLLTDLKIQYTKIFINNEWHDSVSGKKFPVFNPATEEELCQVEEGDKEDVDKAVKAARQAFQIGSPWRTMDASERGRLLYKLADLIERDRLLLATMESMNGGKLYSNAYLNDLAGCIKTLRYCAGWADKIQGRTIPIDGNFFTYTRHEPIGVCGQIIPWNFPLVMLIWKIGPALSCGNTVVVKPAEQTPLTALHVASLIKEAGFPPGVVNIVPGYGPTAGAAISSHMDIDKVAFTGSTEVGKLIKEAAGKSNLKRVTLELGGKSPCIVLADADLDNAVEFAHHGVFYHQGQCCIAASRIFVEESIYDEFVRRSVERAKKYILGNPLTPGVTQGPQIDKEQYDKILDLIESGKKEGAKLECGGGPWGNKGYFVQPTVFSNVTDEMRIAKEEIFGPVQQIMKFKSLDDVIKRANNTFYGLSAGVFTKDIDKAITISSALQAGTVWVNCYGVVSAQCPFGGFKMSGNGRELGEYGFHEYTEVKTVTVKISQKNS
Starred values were filed as active, the others as inactive; ? = inconclusive; · = not tested or not shown; [ ] = dose if it differs, or a comment. Unless noted, calls follow the shape of the dose curve; as a rule, active = well fitted curve in the direction sought with a large enough effect; inconclusive = small, poorly fitted or top-dose-only effect, or another doubt; inactive = no such curve, though single readings can be large; an effect the other way counts as inactive or inconclusive. Unless noted, % is scaled to controls: 0 for no effect and ±100 for the full control effect; potency is read from the fitted curve at half-maximal effect.

SMILES | Luc counter | IMPase Li inh | Lamin A splicing | HPGD inh | ALDH1A1 inh
C/C(=N\NC(=S)NCc1ccccc1)c1ccco1 | -3% | 11% | · | · | 32µM*
CCOC(=O)C(C(=O)OCC)C(C(=O)OCC)N1CCOCC1 (stereo not given) | -5% | 32%[38.3 µM] | ? | 22µM* | 28µM*
O=C1C=C(NCCc2ccccc2)C2(CCCCC2)O1 | -1% | 0% | 2%[46 µM] | · | ?
O=C(CC(c1ccccc1)C1CCCCC1=O)c1ccco1 (stereo not given) | 2% | 2% | 1% | ? | ?
COc1ccc(CCNC(=O)C(=O)NCCOc2ccccc2Cl)cc1OC | -2% | -1% | -9% | -8% | ?
S=C1NC(c2ccccc2)N2C(=S)NC(c3ccccc3)N12 (stereo not given) | 3% | 22%[38.3 µM] | 11% | 25µM* | 13µM*
Cc1ccc(O)c(-c2cc(C(F)(F)F)[nH]n2)c1 | 1% | -5%[38.3 µM] | 5% | 14µM* | 8%
CN(C)c1ccccc1CN1CCCN(Cc2ccccc2N(C)C)C1c1ccncc1 | -6%[7.66 µM] | -1% | · | -9% | ?
Cc1nc(-c2ccc(S(=O)(=O)Nc3ccc(C#N)cc3)cc2)co1 | · | · | 7%[46 µM] | · | ·
Cc1ccc(C(=O)CC2(O)C(=O)N(Cc3ccccc3Cl)c3ccccc32)o1 (stereo not given) | -2% | 9%[38.3 µM] | ? | -21% | 3.5µM*
CC(C)NC(=O)COc1ccc(OCc2ccccc2)cc1 | 2% | 9% | -32%[46 µM] | · | 2%
Cn1ncc2c(Cl)ncnc21 | -5%[7.66 µM] | 2% | · | -7% | 3%[13.5 µM]
CCOc1ccc(C(=O)Nc2cc(C)c3c(=O)oc4ccccc4c3n2)cc1 | 2% | 13µM* | 2% | -16% | -6%
Cc1ccc(-n2c([O-])nc(-[n+]3ccccc3)c2C=O)cc1 | -8% | 5%[38.3 µM] | -5% | -15% | 8.9µM*
CNC(=S)NNc1ccccc1[N+](=O)[O-] | -3% | -12% | · | · | 14µM*
Cc1cccc(NC(=O)CSc2nc(NS(=O)(=O)c3ccccc3)cc(=O)[nH]2)c1 | 0% | 15% | · | · | 28µM*
CC(C)(C)c1ccc(/C=N/Nc2ccc(C(=O)O)cc2)cc1 | 0% | 8% | 25% | 14µM* | 4%
COc1ccc(-n2c(SCC(=O)N3CCCC3)nc3ccccc3c2=O)cc1 | 0% | 8% | · | · | 28%
COc1ccc(S(=O)(=O)NCC2CCCN(C(=O)CNC(C)=O)C2)cc1 (stereo not given) | 0% | -2% | 9%[46 µM] | · | ?
CC(=O)Nc1ccc(NC2=C(Cl)C(=O)c3ccccc3C2=O)cc1 | ? | 74% | ? | · | ?
NC(=O)C1CCN(CC(=O)Nc2cccnc2Cl)CC1 | · | -5% | · | · | 22%
O=C(CCSc1nc(-c2ccco2)cc(C(F)(F)F)n1)N1CCCc2ccccc21 | 3% | 43%[38.3 µM] | -4% | ? | 18µM*
O=C1C=CCCC1 | · | -4% | · | -6% | ?
O=C(NCc1ccco1)c1ccc2c(=O)n(-c3ccccc3)c(=S)[nH]c2c1 | -2% | 13µM* | -1% | -3% | 0.22µM*
Cc1ccc(-c2nnn(CC(=O)N(CC(=O)NCc3ccccc3)c3cccc(C)c3C)n2)o1 | 1% | 22%[38.3 µM] | -14% | 25µM* | 10µM*
SMILES | Luc counter | IMPase Li inh | Lamin A splicing | HPGD inh | ALDH1A1 inh
CCOC(=O)C(=O)Nc1ccc(OCc2ccccc2)cc1 | -11% | 7% | -4%[46 µM] | · | 25µM*
CN(C)S(=O)(=O)Oc1cccc(C(=O)Nc2ccc([N+](=O)[O-])cc2)c1 | 3% | 13% | ? | · | 4.5µM*
CCOC(=O)C1=C(CN2CCN(c3ccc(OC)cc3)CC2)NC(=O)NC1c1ccc(OC)cc1 (stereo not given) | · | · | 4%[46 µM] | · | ·
Cn1c(N)c(C(=O)COC(=O)CCC(=O)c2cccs2)c(=O)n(C)c1=O | 0% | 6%[38.3 µM] | 2% | -7% | 5%
O=C(CN1C(=O)S/C(=C\c2ccc(F)cc2)C1=O)Nc1cccc(S(=O)(=O)NCc2ccco2)c1 | -11% | 18% | · | · | 5%
O=c1ccc2cc3c([nH]c4ccc(Br)cc43)oc-2c1O | -4% | 13%[38.3 µM] | -3% | 16µM* | 7.9µM*

From PubChem
